Laboratory results from PubChem BioAssay (NCI).
About 83,000 compounds went through this panel and 20% of them were active in at least one assay; those are over-represented in the sample as a whole.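 Assay: single dose, 48 h. Readout: percent growth (0 = no net growth; negative = cell death). Active: <10.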 Activity calls are given as the source filed them.

Legend:
Assay in all cases: NCI-60 one-dose screen, 48 h (100 = growth as untreated, 0 = no growth, -100 = all killed)
SK-MEL-2 melanoma = settings: 10 µM unless noted
EKVX NSCLC = settings: 10 µM unless noted
SN12C renal = settings: 10 µM unless noted
UO-31 renal = settings: 10 µM unless noted
TK-10 renal = settings: 10 µM unless noted
ACHN renal = settings: 10 µM unless noted
CAKI-1 renal = settings: 10 µM unless noted
HL-60(TB) leukemia = settings: 10 µM unless noted
CCRF-CEM leukemia = settings: 10 µM unless noted
MOLT-4 leukemia = settings: 10 µM unless noted
SR leukemia = settings: 10 µM unless noted
RPMI-8226 leukemia = settings: 10 µM unless noted
OVCAR-8 ovarian = settings: 10 µM unless noted
OVCAR-5 ovarian = settings: 10 µM unless noted
OVCAR-4 ovarian = settings: 10 µM unless noted
IGROV1 ovarian = settings: 10 µM unless noted
OVCAR-3 ovarian = settings: 10 µM unless noted
HS 578T breast = settings: 10 µM unless noted
SK-OV-3 ovarian = settings: 10 µM unless noted
A498 renal = settings: 10 µM

Measured: growth

O=C1C(=Cc2cn(Cc3ccccc3)c3ccccc23)C(=O)N(Cc2ccccc2)C(=O)N1Cc1ccccc1
inactive: SK-MEL-2 melanoma 83.9% | EKVX NSCLC 97.5% | SN12C renal 101% | UO-31 renal 73.3% | TK-10 renal 40.7% | ACHN renal 86.2% | CAKI-1 renal 94.6% | HL-60(TB) leukemia 96.4% | CCRF-CEM leukemia 118% | MOLT-4 leukemia 95.2% | SR leukemia 87.2% | RPMI-8226 leukemia 93.2% | OVCAR-8 ovarian 83.5% | OVCAR-4 ovarian 57.3% | IGROV1 ovarian 75.8% | OVCAR-3 ovarian 97.7% | HS 578T breast 90.7%
active: OVCAR-5 ovarian -7.28%

O=[N+]([O-])c1cnc[nH]1
inactive: SK-MEL-2 melanoma 102% | EKVX NSCLC 109% | SN12C renal 103% | UO-31 renal 94.8% | TK-10 renal 111% | ACHN renal 118% | CAKI-1 renal 99% | HL-60(TB) leukemia 134% | CCRF-CEM leukemia 103% | MOLT-4 leukemia 114% | SR leukemia 117% | RPMI-8226 leukemia 107% | OVCAR-8 ovarian 109% | OVCAR-5 ovarian 108% | OVCAR-4 ovarian 114% | IGROV1 ovarian 127% | OVCAR-3 ovarian 112% | HS 578T breast 106%

CC(=O)OC[C@]1(C)C=C2C(=O)[C@](C)(O)C3(CC3)C(C)=C2[C@H]1O
active: SK-MEL-2 melanoma -55.1% | EKVX NSCLC -13.7% | SN12C renal -5.94% | UO-31 renal -47.3% | TK-10 renal -15.3% | ACHN renal -12.4% | CAKI-1 renal 1.8% | HL-60(TB) leukemia -12.4% | SR leukemia 9.64% | OVCAR-8 ovarian -0.446% | OVCAR-5 ovarian -14.4% | OVCAR-4 ovarian -9.54% | SK-OV-3 ovarian -40.4% | IGROV1 ovarian -31.1% | OVCAR-3 ovarian -29.4% | HS 578T breast -21.5%
inactive: CCRF-CEM leukemia 14.6% | MOLT-4 leukemia 12.2% | RPMI-8226 leukemia 75.8%

CC(=O)O[C@H](C[C@H](C(C)C)N(C)C(=O)[C@@H](NC(=O)[C@H]1CCCCN1C)C(C)C)c1nc(C(=O)N[C@@H](Cc2ccccc2)C[C@H](C)C(=O)O)c(CCOCc2ccccc2)s1
active: SK-MEL-2 melanoma 2.3% | SN12C renal 9.77% | HL-60(TB) leukemia -29.3% | CCRF-CEM leukemia 9.38% | SR leukemia 9.77% | RPMI-8226 leukemia -3.42% | OVCAR-3 ovarian -6.07%
inactive: EKVX NSCLC 49% | UO-31 renal 31.8% | TK-10 renal 31.3% | ACHN renal 12.3% | CAKI-1 renal 24.4% | MOLT-4 leukemia 11% | OVCAR-8 ovarian 10.8% | OVCAR-5 ovarian 35.7% | OVCAR-4 ovarian 37% | SK-OV-3 ovarian 44.6% | IGROV1 ovarian 10.7% | HS 578T breast 11.4%

COC(=O)[C@@H](C)C[C@H](Cc1ccccc1)NC(=O)c1nc([C@@H](C[C@H](C(C)C)N(C)C(=O)[C@@H](NC(=O)[C@H]2C[C@H](O)CCN2C)C(C)C)OC(C)=O)sc1C(C)C
active: SN12C renal 7.67% | HL-60(TB) leukemia -42.3% | CCRF-CEM leukemia 4.78% | SR leukemia 3.04% | RPMI-8226 leukemia -4.65% | SK-OV-3 ovarian 2.1% | OVCAR-3 ovarian 2.66% | HS 578T breast 6.61%
inactive: SK-MEL-2 melanoma 12.4% | EKVX NSCLC 35.2% | UO-31 renal 12.5% | TK-10 renal 27.5% | ACHN renal 10.8% | CAKI-1 renal 23.8% | MOLT-4 leukemia 11% | OVCAR-8 ovarian 10.6% | OVCAR-5 ovarian 33.4% | OVCAR-4 ovarian 35.6% | IGROV1 ovarian 10.2%

Nc1c(F)cc(-c2nc3cc(F)ccc3[se]2)cc1Br
inactive: SK-MEL-2 melanoma 90.5% | EKVX NSCLC 32.7% | SN12C renal 88.1% | UO-31 renal 60.1% | ACHN renal 27.5% | A498 renal 31.4% | HL-60(TB) leukemia 95.9% | CCRF-CEM leukemia 95.5% | MOLT-4 leukemia 91.2% | SR leukemia 15.7% | RPMI-8226 leukemia 35.1% | OVCAR-8 ovarian 93.1% | OVCAR-4 ovarian 30.1% | SK-OV-3 ovarian 39.7% | OVCAR-3 ovarian 40.8% | HS 578T breast 96.6%
active: TK-10 renal -4.6% | OVCAR-5 ovarian 8.24% | IGROV1 ovarian 5.47%

O=C(CC1(O)C(=O)N(Cc2ccccc2)c2ccc(Cl)cc21)c1ccc(C(=O)NCC2CCC3(CC2)OOC2(CCCCC2)OO3)cc1 (stereo not drawn)
inactive: SK-OV-3 ovarian 68%
active: SK-MEL-2 melanoma 2.93% | EKVX NSCLC -71.1% | SN12C renal -58.1% | UO-31 renal -74.2% | TK-10 renal -91.5% | ACHN renal -83.9% | A498 renal -91% | HL-60(TB) leukemia -62.7% | CCRF-CEM leukemia -42.7% | MOLT-4 leukemia -50.5% | SR leukemia -44.2% | RPMI-8226 leukemia -27.7% | OVCAR-8 ovarian -27.5% | OVCAR-5 ovarian 5.96% | OVCAR-4 ovarian -40.2% | IGROV1 ovarian -35.2% | OVCAR-3 ovarian -83.8%

CCCC[C@H](NC(=O)[C@H]1CCCCN1C)C(=O)N(C)[C@H](C[C@@H](OC(C)=O)c1nc(C(=O)N[C@@H](Cc2ccccc2)C[C@H](C)C(=O)OCC)cs1)C(C)C
inactive: SK-MEL-2 melanoma 11.8% | EKVX NSCLC 47.8% | SN12C renal 23.9% | UO-31 renal 31.9% | ACHN renal 13.5% | MOLT-4 leukemia 12.7% | RPMI-8226 leukemia 10.7% | OVCAR-8 ovarian 21% | OVCAR-5 ovarian 36.2% | OVCAR-4 ovarian 49.5% | IGROV1 ovarian 24.4% | HS 578T breast 12.1%
active: TK-10 renal -7.07% | A498 renal -11.9% | HL-60(TB) leukemia -25.7% | CCRF-CEM leukemia 8.81% | SR leukemia 4.92% | SK-OV-3 ovarian -6.08% | OVCAR-3 ovarian 3.86%

COC(=O)[C@@H](NC(=O)c1cn(CCC2CCCCC2)c2ccccc12)C(C)(C)C
inactive: SK-MEL-2 melanoma 78.1% | EKVX NSCLC 58.6% | SN12C renal 65.7% | UO-31 renal 39.2% | TK-10 renal 77.8% | ACHN renal 59.5% | A498 renal 84.2% | HL-60(TB) leukemia 60% | CCRF-CEM leukemia 72% | MOLT-4 leukemia 64.3% | SR leukemia 61.3% | RPMI-8226 leukemia 64.9% | OVCAR-8 ovarian 77.7% | OVCAR-5 ovarian 82% | OVCAR-4 ovarian 68.7% | SK-OV-3 ovarian 79.2% | IGROV1 ovarian 62.3% | OVCAR-3 ovarian 77.4% | HS 578T breast 83.9%

COC(=O)[C@@H](C)C[C@H](Cc1ccccc1)NC(=O)c1csc([C@@H](C[C@H](C(C)C)N(C)C(=O)[C@H](C)NC(=O)[C@H]2CCCCN2C)OC(C)=O)n1
active: HL-60(TB) leukemia -19.6% | OVCAR-3 ovarian -0.67% | HS 578T breast 6.45%
inactive: SK-MEL-2 melanoma 41.9% | EKVX NSCLC 53.6% | SN12C renal 36% | UO-31 renal 66.4% | TK-10 renal 61.7% | ACHN renal 48.2% | A498 renal 56.4% | CCRF-CEM leukemia 12.3% | MOLT-4 leukemia 33.2% | SR leukemia 15.8% | RPMI-8226 leukemia 15.7% | OVCAR-8 ovarian 26.4% | OVCAR-5 ovarian 63.7% | OVCAR-4 ovarian 60.3% | SK-OV-3 ovarian 47.2% | IGROV1 ovarian 47%

COc1cc([C@@H]2c3cc4c(cc3[C@H](OC(C)=O)[C@H]3COC(=O)[C@H]23)OCO4)cc(OC)c1OC
active: A498 renal -7.56% | HL-60(TB) leukemia -24.8% | SR leukemia 9.46% | OVCAR-3 ovarian 1.52%
inactive: SK-MEL-2 melanoma 33.2% | EKVX NSCLC 38.3% | SN12C renal 31.9% | UO-31 renal 43.7% | TK-10 renal 65.9% | ACHN renal 28.7% | CCRF-CEM leukemia 14.4% | MOLT-4 leukemia 16.7% | RPMI-8226 leukemia 23.4% | OVCAR-8 ovarian 21.1% | OVCAR-5 ovarian 56.4% | OVCAR-4 ovarian 41.3% | SK-OV-3 ovarian 39.3% | IGROV1 ovarian 21.2% | HS 578T breast 46.6%

O=C1CNC(c2ccccc2)c2cc(Cl)ccc2N1 (stereo not drawn)
inactive: SK-MEL-2 melanoma 95.5% | EKVX NSCLC 104% | SN12C renal 97.6% | UO-31 renal 80.4% | TK-10 renal 93.2% | ACHN renal 109% | A498 renal 97.5% | HL-60(TB) leukemia 97.5% | CCRF-CEM leukemia 94.2% | MOLT-4 leukemia 93.5% | SR leukemia 88.8% | RPMI-8226 leukemia 109% | OVCAR-8 ovarian 99.7% | OVCAR-5 ovarian 113% | OVCAR-4 ovarian 112% | SK-OV-3 ovarian 98.2% | IGROV1 ovarian 100% | OVCAR-3 ovarian 98% | HS 578T breast 109%

CC[C@H](C)[C@H](NC(=O)[C@H]1CCCCN1C)C(=O)N(C)[C@H](CCc1nc(C(=O)N[C@@H](Cc2ccccc2)C[C@H](C)C(=O)OC)cs1)C(C)C
active: A498 renal -2.22% | HL-60(TB) leukemia -21.2% | SK-OV-3 ovarian 8.81% | OVCAR-3 ovarian -18.6%
inactive: SK-MEL-2 melanoma 32.7% | EKVX NSCLC 47.3% | SN12C renal 28.9% | UO-31 renal 43.5% | TK-10 renal 54.3% | ACHN renal 29.3% | CCRF-CEM leukemia 12.8% | MOLT-4 leukemia 15% | SR leukemia 13.2% | RPMI-8226 leukemia 15.5% | OVCAR-8 ovarian 23.2% | OVCAR-5 ovarian 49.3% | OVCAR-4 ovarian 43.6% | IGROV1 ovarian 26.8% | HS 578T breast 39.2%

CCCCN1CCCC[C@@H]1C(=O)N[C@H](C(=O)N(C)[C@H](CCc1nc(C(=O)N[C@@H](Cc2ccccc2)C[C@H](C)C(=O)OC)cs1)C(C)C)[C@@H](C)CC
active: SR leukemia 8%
inactive: SK-MEL-2 melanoma 24.8% | EKVX NSCLC 61.2% | SN12C renal 77.6% | UO-31 renal 48% | TK-10 renal 69.2% | ACHN renal 52.2% | A498 renal 32.9% | HL-60(TB) leukemia 27.5% | CCRF-CEM leukemia 61.6% | MOLT-4 leukemia 34.7% | RPMI-8226 leukemia 28.6% | OVCAR-8 ovarian 80.9% | OVCAR-5 ovarian 101% | OVCAR-4 ovarian 56.9% | SK-OV-3 ovarian 49.9% | IGROV1 ovarian 48.9% | OVCAR-3 ovarian 13.8% | HS 578T breast 76%
